HIF act = HIF pathway transcriptional activation; U2OS HRE-luciferase reporter, luminescence; normalized: DMSO 0%, desferrioxamine 100%; activation, % at 7.5 µM (by protocol); 300,000 compounds, 0.32% hits; AID 1910;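 active = mean activation of at least 10% of the iron chelator positive control signal, with at least half of replicates also reaching 10%; inconclusive = mean and replicate majority disagree about reaching 10%; inactive = mean and most replicates under 10%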
ALR H2O2 inh = human ALR oxidase inhibition via reduced H2O2; P55789; purified ALR, DTT oxidation, H2O2 HRP-luminol luminescence; inhibition, % (concentration not given with the values); 290,000 compounds, 3.8% hits;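 active = mean replicate inhibition above about 79%, with every replicate also reaching it, limit read from the data; inconclusive = only one of the two criteria met; inactive = mean below limit and not every replicate reaching it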
Target sequence (P55789 whole entry, looked up): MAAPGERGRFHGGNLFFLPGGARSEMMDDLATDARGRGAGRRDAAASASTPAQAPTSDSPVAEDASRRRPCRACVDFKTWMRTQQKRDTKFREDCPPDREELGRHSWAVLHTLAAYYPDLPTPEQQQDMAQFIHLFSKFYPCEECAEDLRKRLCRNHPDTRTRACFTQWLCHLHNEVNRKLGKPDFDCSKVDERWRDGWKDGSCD
Mot1-301 SUMO = inhibitors of SUMOylation pathway: yeast Mot1-301 growth rescue | S. cerevisiae Mot1-301 growth rescue, ATP luminescence, 38.5C; percent above DMSO median, 100 means doubled | growth rescue, % at 18.8 µM | 320,000 compounds, 1% hits | AID 2716;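 active = every valid replicate shows activation above 250% relative to neutral control wells; inactive = the rest, any valid replicate at or below 250%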;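 note: OY570 slx delta 5 strain wells were the positive control but not used for scaling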
PfM18AAP inh-1 = PfM18AAP enzyme inhibition | inhibition, % at 7.35 µM | AID 1822 | recombinant PfM18AAP, H-Glu-NHMec fluorogenic cleavage | 290,000 compounds, 1.2% hits;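 active = inhibition above the campaign mean inhibition over all tested compounds plus 3 SD, cut at about 28% in these data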;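 note: 0% = plate median of test compound wells and 100% = 2 mM ZnCl2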
PfM18AAP inh-2 = confirmation of Plasmodium falciparum M18 aspartyl aminopeptidase inhibitors; shares compounds with PfM18AAP inh-1; recombinant PfM18AAP, H-Glu-NHMec fluorogenic cleavage; inhibition, % at 7.35 µM; 2,400 compounds, 28% hits; AID 2170;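 active = mean inhibition over replicate wells above the hit cutoff set for the earlier primary screen, cut at about 29% in these data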;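 note: 0% = median of test compound wells and 100% = 2 mM ZnCl2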
CTSL1 counter = Cathepsin L (human) inhibition, confirmation; shares compounds with PfM18AAP inh-1; purified cathepsin L1, Z-Leu-Arg-MCA fluorescence; inhibition, % at 5.96 µM; 2,400 tested, under 10 active; AID 2178;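 active = average inhibition across replicates above the hit cutoff set in the earlier primary screen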;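 note: 0% = median of test compound wells and 100% = Z-Phe-Ala-diazomethylketone 1 µM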
Target sequence (P07711 whole entry, looked up): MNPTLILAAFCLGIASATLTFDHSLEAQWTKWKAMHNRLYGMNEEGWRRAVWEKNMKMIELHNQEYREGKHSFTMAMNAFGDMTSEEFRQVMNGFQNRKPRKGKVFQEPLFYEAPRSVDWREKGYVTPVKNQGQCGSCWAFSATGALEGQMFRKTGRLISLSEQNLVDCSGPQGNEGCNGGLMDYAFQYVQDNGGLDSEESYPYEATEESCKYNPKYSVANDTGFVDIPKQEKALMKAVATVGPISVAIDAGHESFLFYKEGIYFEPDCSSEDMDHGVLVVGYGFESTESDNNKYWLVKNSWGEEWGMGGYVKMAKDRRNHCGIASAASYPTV
Active calls of the source: *; ? = inconclusive; . = not tested or not shown. An excerpt weighted towards active compounds, which were near 5.3% of everything screened.

SMILES	HIF act	ALR H2O2 inh	Mot1-301 SUMO	PfM18AAP inh-1	PfM18AAP inh-2	CTSL1 counter
COc1cccc(CNC(=O)C2CCC(=O)N(CC3CCCCC3)C2)c1OC (stereo not given)	-0.5	-7.6	1.7	1.4	.	.
CCc1ccc(NC(=S)Nn2cnnc2)cc1	0.7	5.8	.	76.2*	63.7*	1.2
Cc1ccc(NC(=O)N(CCCN2CCOCC2)Cc2cccnc2)cc1C	-0.2	9.3	-32.3	-2.5	.	.
CCCNC(=S)NNC(=O)c1cc(-c2cccnc2)nc2ccccc12	-0.2	7.7	-3.9	10.5	.	.
Cc1ccc(/C=N/Nc2nc(Cl)c(Cl)cc2Cl)s1	3.8	-1.4	1.5	46.0*	-42.3	-0.9
S=C(Nc1ccccc1)Nn1cnnc1	-0.1	.	40.5	65.1*	61.0*	4.6
NNc1ncnc2c1cnn2-c1ccccc1	0.6	52.7	177.0	36.0*	-3.1	-0.9
N#CC1=C(N)NC(=S)C(C(N)=O)C1c1ccc([N+](=O)[O-])cc1 (stereo not given)	-0.5	67.8	166.7	48.0*	35.2*	7.3
CC1(CC(=O)Nc2ccccc2)NC(=S)N(c2ccccc2)N1 (stereo not given)	1.5	.	3.3	19.0	.	.
CCOC(=O)c1c(-c2ccccc2)oc2ccc(O)cc12	0.1	-2.3	14.6	0.3	.	.
Cc1cc(/C=C2\Sc3ccccc3N2C)cc(C)[n+]1CC1CCCO1 (stereo not given)	.	.	.	50.3*	-41.2	2.6
NC(=O)c1sc2nc3c(c(-c4ccco4)c2c1N)CCC3	.	-21.5	-10.1	32.5*	-26.5	-5.5
COc1cc(/C=N/n2cc(-c3ccccc3)[nH]c2=S)cc(OC)c1O	0.1	.	540.1*	62.2*	48.1*	1.6
CCN1CCN(S(=O)(=O)c2ccc(Cl)c(C(=O)Nc3nnc(C)s3)c2)CC1	-1.1	-1.6	-1.2	.	.	.
CCOC(=O)c1cc(C(=O)Nc2sc3c(c2C#N)CCCC3)nn1C	0.7	5.3	3.6	37.4*	-38.7	-3.8
CCOC(=O)/C=C1/SCC(=O)N1CC(=O)Nc1cccc(F)c1	.	-0.3	-12.4	.	.	.
CCc1ccc(NC(=S)Nc2cccc3cnccc23)cc1	1.8	-191.2	7.3	4.1	.	.
CC1CCCC(C)N1C(=O)COC(=O)c1cc(F)c(F)cc1Cl (stereo not given)	.	-0.3	-3.7	.	.	.
CCN(CC)c1ccc(/C=N/NC(=S)NC)c(O)c1	3.2	98.0*	5.0	41.2*	10.4	11.8
COc1ccc(CNCC(=O)Nc2cc(C)nn2-c2nc(C)cc(C)n2)cc1OC	1.5	-3.0	63.4	-6.5	.	.
Cc1cc(C)n2c(nc3ccccc32)c1C(=O)NCc1ccccc1	-0.6	4.8	9.9	-4.1	.	.
Cc1cc(=O)[nH]c(SCC(=O)Nc2ccc3c(c2)OCCO3)n1	-0.2	-1.7	-6.1	19.2	.	.
Cc1ccc(C(=O)Nc2nnc(CC(=O)N/N=C/c3ccc(O)c(O)c3)s2)cc1	-2.3	62.4	-13.1	55.6*	50.5*	4.5
COc1ccccc1CNC(=O)COC(=O)Cc1ccc(F)cc1	-0.1	1.0	-4.6	.	.	.
COc1ccc(NC(=S)NNc2ccc([N+](=O)[O-])cc2S(=O)(=O)Nc2ccc(C)cc2C)cc1	0.7	-1.9	-7.3	39.4*	31.9*	2.5
SMILES	HIF act	ALR H2O2 inh	Mot1-301 SUMO	PfM18AAP inh-1	PfM18AAP inh-2	CTSL1 counter
CCOc1ncccc1C(=O)OCC(=O)NC1CCCCC1	.	13.0	94.6	.	.	.
CN/C=C1\C(=O)C(C)(C)Oc2ccc3ccc(=O)oc3c21	-0.2	9.8	-19.1	1.9	.	.
CCOC(=O)C1CCN(Cc2cccc(Oc3ccccc3)c2)CC1	1.3	-0.5	88.3	4.8	.	.
Cc1cc(=O)[nH]c(SCC(=O)Nc2ccccc2C#N)c1C#N	0.5	-2.5	-10.3	37.5*	-48.1	-3.2
Oc1ccc(-c2cn3ccccc3n2)cc1O	45.0*	98.8*	-12.3	69.7*	58.4*	-1.7
c1ccc(-c2cc(N3CCCCC3)ncn2)cc1	2.7	-5.5	-0.8	-2.8	.	.
Cn1c(=O)n(Cc2ccccc2)c2ccccc21	-0.5	-11.9	-7.3	-0.9	.	.
COc1ccc(NC(=S)Nn2cnnc2)cc1OC	1.2	.	-25.1	79.0*	76.0*	-0.4
CCN(CC)c1ccc(N=C2C(=O)Nc3ccccc32)cc1	-1.0	94.0*	127.4	62.9*	-24.2	-0.6
COC(=O)c1c(N)sc(C(=O)NCCc2ccccc2)c1C	-1.6	43.9	-6.7	39.9*	-10.7	-4.5
CC1(C)Cc2ccccc2C(=O)N1	0.0	-3.1	11.6	-4.7	.	.
Cc1ccsc1/C=c1\sc2ncnn2c1=O	-0.2	-2.3	-1.7	87.0*	55.2*	3.7
O=C(COc1ncnc2ccccc12)Nc1ccccc1[N+](=O)[O-]	-0.3	13.9	-22.4	1.8	.	.
COc1ccc(N2CCN(C(=O)COC(=O)COc3cccc(C(F)(F)F)c3)CC2)cc1	.	58.9	-9.3	.	.	.
CC(Sc1ncn[nH]1)C(=O)NCc1ccccc1 (stereo not given)	0.7	-15.7	-0.5	34.7*	17.5	-1.2
Cc1cc(=S)[nH]c(=S)[nH]1	-0.2	61.2	-12.8	38.0*	-9.1	4.5
COc1ccc(C2=NOC(Cn3nc(C(=O)NCc4ccc(C)cc4)cc3-c3ccccc3)C2)cc1 (stereo not given)	-1.0	1.9	-3.8	.	.	.
Cc1sc2c(c1C)C(=O)NC(c1cccc(O)c1)N2 (stereo not given)	.	.	-10.8	49.1*	-8.3	2.4
CCOC(=O)N1CCN(C(=O)c2cc(COc3c(F)cccc3F)on2)CC1	2.8	-1.5	-4.2	1.8	.	.
Cc1nc2ccccc2n1Cc1n[nH]c(=S)n1-c1ccc(Cl)cc1	0.0	44.4	-4.6	38.8*	-2.6	-0.3
O=C(CN1C(=O)C2C3C=CC(C3)C2C1=O)OCC(=O)c1ccc([N+](=O)[O-])cc1 (stereo not given)	-0.2	.	-1.1	42.2*	-18.8	-0.4
O=C(NNc1ccc([N+](=O)[O-])cc1)c1ccccc1F	.	.	.	39.3*	15.7	9.1
O=C(NCc1n[nH]c(=S)n1-c1ccc(F)cc1)c1ccc(S(=O)(=O)N2CCCCC2)cc1	-0.1	25.0	-3.6	20.2	.	.
CCOC(=O)N1CCC(N(CCOC)C(=S)Nc2cccc(SC)c2)CC1	0.8	-38.5	-1.9	-3.1	.	.
Cc1cccc(C(=O)n2cnnc2N)c1	0.2	10.0	-15.2	44.5*	56.2*	-0.5
SMILES	HIF act	ALR H2O2 inh	Mot1-301 SUMO	PfM18AAP inh-1	PfM18AAP inh-2	CTSL1 counter
CC1CCC2(CC1)NC(=S)N(C(C)(C)C)N2 (stereo not given)	0.3	2.8	-2.8	-12.2	.	.
O=C(O)C1OC(Oc2cc3oc(-c4ccccc4)cc(=O)c3c(O)c2O)C(O)C(O)C1O (stereo not given)	3.9	-1.3	25.4	44.4*	13.5	-0.6
S=c1nc(-c2ccco2)[nH][nH]1	-0.2	98.7*	-22.2	44.4*	9.7	-1.7
CC(=O)NC1=NC(=O)/C(=C/c2cc(C)n(-c3cccc(C(=O)O)c3)c2C)S1	0.4	.	.	33.5*	-32.6	-2.7
Cc1cc(N/N=C/c2ccc3c(c2)OCO3)nc2ccccc12	5.1	19.2	18.8	10.7	.	.
CC1(C)Cc2cccc(OCC(=O)Nc3cc(C(F)(F)F)ccc3N3CCOCC3)c2O1	1.1	-2.5	0.5	-9.3	.	.
CC(NC(=O)c1cccc(Cl)c1)C1CC2CCC1C2 (stereo not given)	0.1	-2.8	128.4	8.4	.	.

High-throughput results: PubChem BioAssay, several laboratories
